High-throughput results (PubChem)
Compounds with a hit are over-represented: about 4% of the library has one in this group of screens.
p53null 39C kill = p53 null cell cytotoxicity, nonpermissive temperature | Potency, µM (series often up to 46.1 µM), without a hit: at the top dose activity, negative = cell killing, usual class: cytotoxic | H1299 p53-null (neo) cells, 39C, ATPlite viability, 24 h | actives 0.97% (n = 55,000);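 further: potency means the concentration at half of the fitted maximal effect; 0% = DMSO only and -100% = full killing by 100 µM tamoxifen; nearly all actives have a fitted effect of over 50% in size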
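Following overnight plating at 37C (600 cells/well), H1299-neo or H1299-p53A138V cells are dosed up to 46 uM. Incubation lasts 24 hr at 39C before ATP detection.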
NTMT1 inh = NTMT1 methyltransferase inhibition | NTMT1 MTase-Glo SAH luminescence, purified enzyme | Potency, µM (top dose mostly 114 µM), without a hit: at the highest dose activity change, negative = inhibition, hits mostly inhibitors | actives 2.5% (n = 59,000) | AID 1645870;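 further: potency means the concentration at half of the fitted maximal effect; plate controls were DMSO vehicle for no effect and no enzyme for full effect; nearly all actives have a fitted effect of over 65% in size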
Target sequence (Q9BV86 whole entry, looked up): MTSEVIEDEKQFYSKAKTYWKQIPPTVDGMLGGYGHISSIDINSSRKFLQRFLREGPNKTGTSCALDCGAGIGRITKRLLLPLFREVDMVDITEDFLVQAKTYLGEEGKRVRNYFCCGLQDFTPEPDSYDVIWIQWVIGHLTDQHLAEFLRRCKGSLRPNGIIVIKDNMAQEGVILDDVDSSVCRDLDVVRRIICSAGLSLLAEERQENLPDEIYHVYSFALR
GALC G270D act = raises human GALC G270D mutant activity in cells; 145M-Twi-hGALC-G270D cells (Twitcher mouse brain line with human GALC G270D), HMU-beta-Gal fluorescence, 48 h; Potency, µM (series often up to 57.5 µM), most hits filed as activators; actives 0.1% (n = 45,000); P54803; further: potency means the concentration at half of the fitted maximal effect; 0% is about no effect; nearly all actives have a fitted effect of over 65% in size
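Fluorescence readout: HMU-β-gal cleavage by mutant GALC (0.1 mM final, citrate/phosphate pH 5.2 with 1 mg/mL taurocholate), stopped with carbonate/bicarbonate plus Triton X-100. Cells: murine Twitcher 145M-Twi expressing human G270D GALC; qHTS for activators.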
p53null 32C tox = kills p53 null cells at the permissive temperature; Potency, µM (series often up to 46.1 µM), inactives show top-dose activity change, negative = cytotoxicity, most hits filed as cytotoxic; actives 0.62% (n = 55,000); H1299-neo p53 null cells, ATP luminescence, 24 h, 32C;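 further: potency means the concentration at half of the fitted maximal effect; 0% = DMSO only and -100% = full killing by 100 µM tamoxifen; nearly all actives have a fitted effect of over 55% in size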
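Overnight 37C seeding (600 cells/well) of H1299-neo preceded a 24 hr, 32C exposure to compounds up to 46 uM. ATP levels, read by luminescence after 20 min at RT, indicated surviving cells.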
OvCa metastasis = ovarian cancer metastasis inhibition, 3D TME model; SKOV3ip1-GFP adhesion/invasion on 3D omental model, fluorescence; Potency, µM (titrated, usually from 45.8 µM), inactives show top-dose activity change, negative = inhibition, most hits filed as inhibitors; AID 1963576; actives 0.1% (n = 46,000);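 further: potency means the concentration at half of the fitted maximal effect; plate controls were DMSO wells for no effect and tomatine positive control wells for full effect; nearly all actives have a fitted effect of over 65% in size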
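A 3D layer of primary human omental fibroblasts, mesothelial cells, fibronectin and collagen I, grown 48 hr, received SKOV3ip1-GFP cells in serum-free medium plus compounds at 0.36-46 umol/L. After 2 hr RT and 16 hr 37 C, fixed adherent GFP cells were counted; normalized to DMSO and tomatine.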
GPR32 ag = activates human resolvin D1 receptor GPR32 | AID 1346428 | activation, % at 76.9 µM | O75388 | CHO-K1 GPR32 beta-arrestin PathHunter luminescence, 90 min; zero percent set by DMSO-only wells | actives 2.5% (n = 48,000);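 active means activation of at least 60% and not above a set upper limit, about 1 call in 100 departs from these limits; inconclusive means activation of 40% to 60%, or above that upper limit; inactive means activation under 40%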; further: 0% is about no effect
Target sequence (O75388 whole entry, looked up): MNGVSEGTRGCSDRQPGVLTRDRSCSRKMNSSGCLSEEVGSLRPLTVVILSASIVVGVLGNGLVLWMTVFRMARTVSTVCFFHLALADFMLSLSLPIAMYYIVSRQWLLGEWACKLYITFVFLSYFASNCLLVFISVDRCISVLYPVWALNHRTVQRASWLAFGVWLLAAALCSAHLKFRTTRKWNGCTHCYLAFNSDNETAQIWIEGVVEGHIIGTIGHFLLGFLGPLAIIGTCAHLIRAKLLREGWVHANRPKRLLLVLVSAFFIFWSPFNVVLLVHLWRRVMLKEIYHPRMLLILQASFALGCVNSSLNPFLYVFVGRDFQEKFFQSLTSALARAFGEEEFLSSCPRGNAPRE
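Luminescent readout of beta-Gal complementation quantifies ligand-induced beta-arrestin association with GPR32 in CHO-K1 cells; 90 min compound incubation at 37 °C, detection 1 h at room temperature.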
Numbers without * were called inactive; i = inactive; u = inconclusive; x = no result shown; [ ] = dose if it differs, or a comment. Unless noted, the call rests on the fitted dose curve; in most records, active means well fitted curve in the direction sought with a large enough effect; inconclusive means small, poorly fitted or top-dose-only effect, or another doubt; inactive means no such curve, though single readings can be large; an effect the other way counts as inactive or inconclusive.

SMILES	p53null 39C kill	NTMT1 inh	GALC G270D act	p53null 32C tox	OvCa metastasis	GPR32 ag
Cc1ccc(OCCn2c(CCNC(=O)OC(C)(C)C)nc3ccccc32)cc1	x	2%	x	x	x	x
COC(=O)c1ccc(NC(=O)C2CCN(C(=O)c3ccc(F)cc3)CC2)cc1	34%	6%	i	2%	6%	61*
COC1(CC(C)C)NC(=O)C(O)(Cc2ccccc2)NC1=O (stereo unspecified)	x	-1%[29.8 µM]	x	x	x	x
Cc1cc(Nc2ccc(F)cc2)nc(-n2nc(C)cc2C)n1	-7%	7%	i	-12%	0%	-17
Cc1ccccc1-c1ncnn1-c1sc2c(c1C#N)CCCCC2	u	u	i	u	-5%	106*
Cc1ccc(S(=O)(=O)Nc2cnccc2C(=O)Nc2nc(-c3ccc(Oc4ccccc4)cc3)cs2)cc1	x	45µM*	x	x	x	x
Cc1ccc(-c2cc(C(=O)Nc3ccc(-c4noc(=O)[nH]4)cc3)c3ccccc3n2)cc1C	x	45µM*	x	x	x	x
CCc1ccccc1NS(=O)(=O)c1ccc(-c2coc(C)n2)cc1	10%	8%	i	7.1µM*	-6%	47
Cc1ccccc1-c1nnn(CC(=O)Nc2sc3c(c2C#N)CCC(C(C)(C)C)C3)n1 (stereo unspecified)	-8%	8%	i	-7%	i	26
CCOC(=O)c1c(N)n(-c2ccc(CC)cc2)c2nc3ccccc3nc12	26%	5%	i	-2%	i	3
CCCC(NC(=O)/C(C#N)=C/c1cccc(Br)n1)c1ccccc1 (stereo unspecified)	x	2%	x	x	x	x
Cc1cc(-c2nnc3n2CCCCC3)c(C)n1-c1ccc(C(C)(C)C)cc1	x	30%	x	x	x	x
Cc1ccc(-n2ncc(C(=O)NCCN3CCCC3)c2C2CCN(C(=O)OC(C)(C)C)CC2)cc1	0%	u	i	4%	i	-22
O=C1CCSc2ccc(S(=O)(=O)Nc3cccc(C(F)(F)F)c3)cc2N1	-6%	-3%	i	0%	7%	109*
CCn1c(=O)sc2cc(NS(=O)(=O)c3ccc(C)cc3)ccc21	-7%	-3%	i	-4%	-4%	61*
CS(=O)(=O)c1ncc(Cl)c(C(=O)N2CCN(c3cccc(Cl)c3)CC2)n1	-95%	-15%	i	14µM*	u	-23
COc1cccc(-c2ccc(CNc3ccc(N4CCN(C(=O)OC(C)(C)C)CC4)cc3)o2)c1	x	1%	x	x	x	x
CCOC(=O)CSc1nc2ccc(NC(=O)c3ccc(C)cc3)cc2s1	u	9%	i	10µM*	-6%	u
O=C(NCC1(N2CCN(c3ccccc3)CC2)CCOCC1)c1cccnc1Sc1ccccc1	x	2%[57.5 µM]	x	x	x	x
CC(C)CC[C@@H](O)[C@](C)(O)[C@H]1CC[C@@]2(O)C3=CC(=O)[C@@H]4C[C@@H](O)[C@@H](O)C[C@]4(C)[C@H]3CC[C@]12C	x	22%[57.5 µM]	x	x	x	x
Cc1ccc(Nc2nc(N3CCN(C)CC3)nc(N)c2[N+](=O)[O-])cc1C	x	x	x	-11%	x	x
O=C(NCCN1CCCC1)[C@H](Cc1ccc(OS(=O)(=O)c2cccc3cnccc23)cc1)NS(=O)(=O)c1cccc2cnccc12	x	-16%	x	x	x	x
Cc1cc(=O)oc2c3c(ccc12)OCN(Cc1ccccc1Cl)C3	33%	1%	u	3%	2%	-1
CCOc1ccccc1CNC(=O)c1oc2ccc3c(c2c1C)C(=O)CC(C)(C)O3	6%	15%	i	u	-3%	-17
Cc1ccc(CNC(=O)Cc2csc3ccccc23)cc1	-18%	-1%	i	-7%	1%	85*
SMILES	p53null 39C kill	NTMT1 inh	GALC G270D act	p53null 32C tox	OvCa metastasis	GPR32 ag
CCn1c(=O)cc(SCC(=O)NCc2ccc(C)cc2)c2ccccc21	-2%	u	i	-5%	-10%	69*
CCC(Sc1ncnc2sc3c(c12)CCCC3)C(=O)OC(C)C (stereo unspecified)	17%	-16%	i	11%	-8%	-13
NC1(C(=O)O)CC1	x	x	x	x	x	-4
CCc1ccc(-n2nc(CO)c(C(=O)NC)n2)cc1	20µM*	-12%	i	u	7%	-2
COc1ccc(NC(=O)c2sc3nc4c(cc3c2N)CCCCCC4)cc1	-28%	u	i	u	u	74*
N#CCC(C1CCCC1)n1cc(-c2ncnc3[nH]ccc23)cn1 (stereo unspecified)	x	18%[57.5 µM]	x	x	x	x
Cc1ccc(N2C(=O)CSC23C(=O)N(CC(=O)NCc2ccccc2)c2ccccc23)cc1 (stereo unspecified)	6%	12%	i	16%	i	-6
CCN(CCCNC(=O)c1cc2c(=O)n(C)c3ccccc3c2s1)c1ccccc1	-18%	u	i	-10%	-8%	70*
CCN(C(=O)c1ccco1)c1nnc(-c2ccc(OC)cc2)s1	13µM*	x	x	u	x	x
FC(F)(F)c1ccc(-c2nc(NCc3ccc(-c4cccnc4)cc3)c3ccccc3n2)cc1	x	-5%	x	x	x	x
CCc1ccc(CNC(=O)CSc2cc(=O)n(CC)c3ccccc23)cc1	-20%	1%	i	-2%	-2%	61*
COc1cc(OC)c(C(=O)NCc2nc(-c3ccccc3)no2)cc1OC	7%	-4%	i	-3%	i	71*
O=S(=O)(c1ccccc1)n1nc(-c2ccc(Cl)cc2)nc1NCc1ccc(F)cc1	5%	-18%	i	4%	i	72*
COc1ccc(Cn2c(C(=O)O)c(CNCc3ccc(OC)cc3OC)c3ccc(C)cc32)cc1	-18%	0%	i	-6%	1%	4
CN1C(=O)NC(c2ccccc2Cl)C2=C1CCCC2=O (stereo unspecified)	x	5%	x	x	x	x
CC(=O)c1ccc2c(c1)C(O)C(C(C)(C)O)O2 (stereo unspecified)	x	0%[57.5 µM]	x	x	x	x
